Results: PubChem BioAssay AID2783 (National Center for Advancing Translational Sciences (NCATS), 2010)
Inconclusive results are not listed. Calls come from the whole dose curve; as a rule, active = well fitted inhibition curve with a large enough effect in the polarisation, with a control signal flat (not every such curve was filed as active); inconclusive = small, poorly fitted or top-dose-only effect, or effect the other way, or a change in a side signal; inactive = no such curve, though single readings can be large or run the other way; the % refers to the polarisation. Where a SMILES comes first, the peptide text is derived from it. Bridges are numbered along the chain shown (N, C = ends). [ ]: non-standard residue; d: D form. The star is where a group is joined. ξ: configuration not given here. ξDab(CH2SO3H) = NC(CCNCS(=O)(=O)O)C(=O)O; Heptanoyl(6-Me) = CC(C)CCCCC(=O)*; Dab = NCC[CH](N)C(=O)O

Each molecule was assayed against Menin (Homo sapiens) (UniProt O00255) (assay: Confirmation of Inhibitors Targeting the Menin-MLL Interaction in MLL Related Leukemias: Competition With Fluorescein Labeled MLL-derived Peptide). Conditions: Fluorescence polarization, fluorescein-MLL peptide displacement from menin; series mostly up to 100 µM; activity change, negative = inhibition: at the top concentration.
% is set by controls: 0 for no effect and ±100 for the full control effect.

Sequence of Menin (Homo sapiens) (O00255 whole entry, looked up): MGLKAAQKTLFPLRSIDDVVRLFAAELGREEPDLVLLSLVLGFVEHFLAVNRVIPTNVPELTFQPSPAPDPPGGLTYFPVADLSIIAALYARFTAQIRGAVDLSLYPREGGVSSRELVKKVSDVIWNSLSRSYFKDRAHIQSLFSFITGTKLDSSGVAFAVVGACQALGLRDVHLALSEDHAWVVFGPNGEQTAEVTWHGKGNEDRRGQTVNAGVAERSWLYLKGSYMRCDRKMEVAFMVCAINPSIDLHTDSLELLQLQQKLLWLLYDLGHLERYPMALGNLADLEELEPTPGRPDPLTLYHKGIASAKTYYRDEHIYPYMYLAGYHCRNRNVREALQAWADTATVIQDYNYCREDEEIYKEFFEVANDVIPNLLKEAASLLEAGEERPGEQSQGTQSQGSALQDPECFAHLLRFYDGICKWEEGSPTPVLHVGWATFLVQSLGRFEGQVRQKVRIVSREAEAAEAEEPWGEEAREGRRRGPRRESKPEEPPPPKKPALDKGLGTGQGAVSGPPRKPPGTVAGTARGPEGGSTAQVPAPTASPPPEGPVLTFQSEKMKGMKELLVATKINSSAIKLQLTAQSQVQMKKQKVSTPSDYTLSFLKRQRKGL

Activity change, negative = inhibition, inactive:
CCCN(CCC)CCCNC(=S)Nc1ccc2nc(N3CCCC3)cc(C)c2c1 -6.49%
O=C(Nc1nccs1)C(Br)C(Br)c1ccccc1 (configuration not stated) 0.0812% [at 288 µM]
COc1cccc(NC(=O)N2CCCc3ccccc32)c1 -1.89%
Cc1c(F)cccc1NS(=O)(=O)c1ccc2c(c1)c(C)cc(=O)n2C -15.3%
O=C(O)c1cc(S(=O)(=O)O)cc(Nc2c3ccccc3nc3ccccc23)c1O -0.894% [at 288 µM]
COc1ccc(-c2cc(=O)c3c(O)cc(O)c(-c4cc(-c5cc(=O)c6c(O)cc(OC)cc6o5)ccc4OC)c3o2)cc1 -8.17%
CC(c1cc2ccccc2s1)N(O)C(N)=O (configuration not stated) 3.82% [at 288 µM]
CC(C)Cc1cc(C(=O)NCCCN2CCOCC2)no1 -12.7%
O=C(/C=C/c1ccccc1)Nc1nnc(SCC(=O)c2ccc3ccccc3c2)s1 -0.0809%
Fc1ccccc1C1c2cccn2CCN1C(=S)Nc1ccc(Br)cc1 (configuration not stated) -9.36%
CC1CCCCN1S(=O)(=O)c1ccc(C(=O)Nc2ccccc2-c2nc3ccccc3[nH]2)cc1 (configuration not stated) 8.04% [at 288 µM]
COc1cc(SC)ccc1C(=O)Nc1cccc(C2OCCCO2)c1 -4.55% [at 288 µM]
O=C(Nc1ccc2ccccc2c1)c1cn(-c2ccccc2)nc1-c1cccs1 -8.29%
CCC(C)C1NC(=O)C(CCNCS(=O)(=O)O)NC(=O)C(NC(=O)C(CCNCS(=O)(=O)O)NC(=O)C(NC(=O)C(CCNCS(=O)(=O)O)NC(=O)CCCCC(C)C)C(C)O)CCNC(=O)C(C(C)O)NC(=O)C(CCNCS(=O)(=O)O)NC(=O)C(CCNCS(=O)(=O)O)NC(=O)C(C(C)CC)NC1=O (configuration not stated) ({Heptanoyl(6-Me)}-[ξDab(CH2SO3H)]T[ξDab(CH2SO3H)][Dab][ξDab(CH2SO3H)]II[ξDab(CH2SO3H)][ξDab(CH2SO3H)]T; lactam 4-C; configuration not given here) -14.6%
CCC(=O)Nc1ccc(-c2cc(-c3ccccc3)nc(-c3ccc(NC(=O)CC)cc3)n2)cc1 6.74% [at 288 µM]
O=C(Nc1nnc(-c2ccccc2SCc2ccccc2)s1)Nc1ccccc1F -5.58%
CN1CCN(CC(=O)Nc2ccc(S(=O)(=O)N(C)C)cc2)CC1 2.22%
